Most compounds without a hit are left out; they make up all but 9% or so of the library.
PLK1 PBD block – qHTS for Inhibitors of PLK1-PDB (polo-like kinase 1 - polo-box domain): Primary Screen; Potency, µM, inactives show max response, negative = inhibition, usual class: inhibitors; Serine/threonine-protein kinase PLK1 (Homo sapiens), P53350; Plk1 PBD binding of FITC phosphopeptide, fluorescence polarization; 360,000 compounds, 2.8% hits; AID 720504, 2013; further: series mostly up to about 57 µM; on the % scale 0 is the no-effect control and ±100 the full control effect; nearly all actives have a fitted effect of over 65% in size
G9a inh – qHTS Assay for Inhibitors of Histone Lysine Methyltransferase G9a; G9a H3K9 monomethylation, AlphaScreen, 2 h; Histone-lysine N-methyltransferase EHMT2 (Homo sapiens), Q96KQ7; Potency, µM (highest dose often 102 µM), for inactives: at the highest dose activity, negative = inhibition, actives largely listed as inhibitors; 350,000 compounds, 8.8% hits; further: on the % scale 0 is the no-effect control and ±100 the full control effect; nearly all actives have a fitted effect of over 75% in size
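Using a bead-based AlphaScreen, monomethylated H3K9 product from 2 h room-temperature reactions (G9a 20 nM, peptide 500 nM, SAM 20 uM) was detected with 0.5 ug/mL rabbit anti-H3K9me1 antibody.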
JMJD2A Tudor – qHTS Assay for Inhibitors of JMJD2A-Tudor Domain; AlphaScreen JMJD2A-Tudor / H3K4me3 peptide binding; Lysine-specific demethylase 4A (Homo sapiens), O75164; 390,000 compounds, 4.4% hits; Potency, µM (titrated, usually from 114 µM), for inactives: top-dose activity change, negative = inhibition, actives largely listed as inhibitors; further: on the % scale 0 is the no-effect control and ±100 the full control effect; nearly all actives have a fitted effect of over 50% in size
ALOX12 inh – Primary qHTS assay for inhibitors of human arachidonate 12S-lipoxygenase (ALOX12): Round 2 | Potency, µM (highest dose often 108 µM), for the others: at the top dose activity change, negative = inhibition, usual class: inhibitors | 580,000 compounds, 1.1% hits | AID 1671190, 2021 | purified 12hLO, xylenol orange hydroperoxide absorbance; further: on the % scale 0 is the no-effect control and ±100 the full control effect
Target sequence (P18054 whole entry, looked up): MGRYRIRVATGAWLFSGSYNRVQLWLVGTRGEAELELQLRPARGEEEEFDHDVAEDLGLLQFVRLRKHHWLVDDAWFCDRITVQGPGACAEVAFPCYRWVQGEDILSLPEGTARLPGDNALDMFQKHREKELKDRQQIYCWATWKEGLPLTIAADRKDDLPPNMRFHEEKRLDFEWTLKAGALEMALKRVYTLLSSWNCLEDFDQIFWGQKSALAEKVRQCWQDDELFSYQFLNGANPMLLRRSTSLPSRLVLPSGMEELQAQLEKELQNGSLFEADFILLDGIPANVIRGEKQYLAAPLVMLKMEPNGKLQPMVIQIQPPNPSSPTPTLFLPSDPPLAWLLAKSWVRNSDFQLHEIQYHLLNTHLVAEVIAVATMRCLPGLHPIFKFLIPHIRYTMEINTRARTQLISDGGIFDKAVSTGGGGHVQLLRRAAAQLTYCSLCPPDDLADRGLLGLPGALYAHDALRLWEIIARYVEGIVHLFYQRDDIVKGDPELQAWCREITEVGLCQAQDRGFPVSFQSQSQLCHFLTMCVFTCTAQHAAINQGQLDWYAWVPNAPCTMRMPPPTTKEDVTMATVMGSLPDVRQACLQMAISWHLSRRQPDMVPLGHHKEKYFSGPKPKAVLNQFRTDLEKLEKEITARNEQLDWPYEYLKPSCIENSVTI
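Purified human 12hLO at 150 nM in 25 mM Hepes, 0.01% Triton X-100, pH 7.0, preincubated 15 min at room temperature with compound. Reaction started with 40 uM arachidonic acid, 30 min at room temperature. Hydroperoxide measured by Fe-xylenol orange, 573/405 nm absorbance ratio.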
HP1b binding inh – HTS for Inhibitors of HP1-beta Chromodomain Interactions with Methylated Histone Tails. Chromobox protein homolog 1 (Homo sapiens), P83916. AlphaScreen HP1-beta / biotin-H3K9me3 peptide binding. Potency, µM (highest dose often 114 µM), for inactives: at the highest dose activity change, negative = inhibition, most hits filed as inhibitors. 390,000 compounds, 0.56% hits. AID 540317, 2011; further: nearly all actives have a fitted effect of over 70% in size
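AlphaScreen: HP1-beta (50 nM) preformed 30 min with biotin-H3(1-18)K9me3 peptide (50 nM) in PBS pH 7.4, 0.01% Tween-20. Compound added for 30 min at RT, then streptavidin donor/nickel chelate acceptor beads (10 ug/mL) for 30 min.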
BAZ2B block – qHTS Assay for Inhibitors of BAZ2B; Bromodomain adjacent to zinc finger domain protein 2B (Homo sapiens), Q9UIF8; AlphaScreen BAZ2B-H3K14Ac peptide displacement; Potency, µM (series often up to 114 µM), for inactives: at the top dose activity change, negative = inhibition, usual class: inhibitors; 360,000 compounds, 4.4% hits; AID 504333, 2011; further: on the % scale 0 is the no-effect control and ±100 the full control effect; nearly all actives have a fitted effect of over 60% in size
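Protein-peptide AlphaScreen: BAZ2B 50 nM, b-H3K14Ac 50 nM, 1x PBS pH 7.4 + 0.01% Tween-20. Preincubation 30 min RT; cpd 30 min RT (top 110 uM); beads 20 min RT, light-protected.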
* hit, by the source's call; [ ] = remark or other dose. The call rests on the fitted dose curve; in most records, active means well fitted curve in the direction sought with a large enough effect; inconclusive means small, poorly fitted or top-dose-only effect, or another doubt; inactive means no such curve, though single readings can be large; an effect the other way counts as inactive or inconclusive. Potency means the concentration at half of the fitted maximal effect.

For N=c1n(CCN2CCCCC2)c2ccccc2n1CC(=O)c1ccc(Cl)c(Cl)c1 the results were PLK1 PBD block -10%, JMJD2A Tudor -28%, ALOX12 inh 2%, HP1b binding inh 1% and BAZ2B block 32µM*.
Screening Cc1cccc(OCCOCCN2CCNCC2)c1C returned PLK1 PBD block inconclusive, G9a inh -14%[59 µM], JMJD2A Tudor -19%[57.1 µM], ALOX12 inh -2%, HP1b binding inh 9% and BAZ2B block -27%.
Screening CCN1CCN(C(=S)Nc2cccc([N+](=O)[O-])c2)CC1 returned PLK1 PBD block -7%, G9a inh 71µM*, JMJD2A Tudor -16%, ALOX12 inh 1%, HP1b binding inh 5% and BAZ2B block -7%.
For O=C(Nc1ccc2c(c1)OC1(CCCC1)O2)C1CC1 the results were PLK1 PBD block 27µM*, G9a inh inconclusive, JMJD2A Tudor inconclusive, ALOX12 inh 10%, HP1b binding inh inconclusive and BAZ2B block -9%.
`COc1cc(Cl)ccc1-c1cccc(COc2cnc3c(ccn3CC(=O)O)c2)c1` gave ALOX12 inh 63µM*.
CCCCNC(=S)Nc1ccc(C)cc1 was read as ALOX12 inh -17%.
For COc1cc(S(=O)(=O)N2CCN(C(=O)c3ccco3)CC2)c(OC)cc1C the results were PLK1 PBD block -12%, G9a inh -13%, JMJD2A Tudor -10%, ALOX12 inh 0%, HP1b binding inh 32% and BAZ2B block -9%.
CN(C)[C@H]1CN(C(=O)c2cccc(NCc3ccc(F)cc3)c2)C[C@@H]1O was read as ALOX12 inh 58%.
For Cc1ccsc1/C=N/N=C/c1sccc1C the results were PLK1 PBD block -3%, G9a inh 4%[0.501 µM], JMJD2A Tudor -14%, ALOX12 inh -28%, HP1b binding inh 12% and BAZ2B block -31%.
COc1ccc(NC2CCCN(C(=O)c3ccc(C(C)=O)cc3)C2)cc1 (centres undefined) was read as PLK1 PBD block -8%, G9a inh -10%, JMJD2A Tudor -18%, ALOX12 inh inactive, HP1b binding inh 16% and BAZ2B block -17%.
`CC(=O)N(c1ccc2oc(=O)sc2c1)S(=O)(=O)c1cccc2cccnc12` gave PLK1 PBD block -11%, G9a inh 22µM*, JMJD2A Tudor -12%, ALOX12 inh inconclusive, HP1b binding inh 22% and BAZ2B block -19%.
`CCN(CC)CCCN1C(=O)C(=O)/C(=C(/O)c2ccc3c(c2)CC(C)O3)C1c1ccncc1` (centres undefined) gave G9a inh -22% and BAZ2B block 1%.
`C[C@H](CO)N1C[C@H](C)[C@@H](CN(C)S(=O)(=O)c2ccc(F)cc2)Oc2ccc(NC(=O)Cc3cn(C)c4ccccc34)cc2C1=O` gave PLK1 PBD block -11%, JMJD2A Tudor -35%, ALOX12 inh -12% and HP1b binding inh 7%.
